Results published in PubChem BioAssay (Tox21).
Results filed as inconclusive are left out. A call without a number means that no potency is given here. Values without a mark were called inactive. Active and inactive are the calls of the source. Unless noted, calls follow the shape of the full dose curve.

Assay: p53 small molecule agonists, cell-based qHTS assay: qHTS cell viability counter screen (AID 1963581); also: nearly all actives have a fitted effect of over 45% in size
Conditions: p53RE-bla HCT-116 viability, ATP luminescence, 16 h; series mostly up to 66 µM
Outline: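 In the same plates used for the p53 bla reporter, HCT-116 cells given compounds for 16 h at 37 C received CellTiter-Glo; luminescence was recorded 30 min later at room temperature.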

SMILES	Potency	activity change, negative = cytotoxicity
CC(C)NCCCC1(C(N)=O)c2ccccc2-c2ccccc21	inactive	
CC(C(=O)O)c1cccc(Oc2ccccc2)c1 (centres undefined)	inactive	
CC(C)=CCC[C@@](C)(O)[C@H]1CC=C(C)CC1	inactive	
O=C(O)C[C@H](O)C[C@H](O)/C=C/c1c(C2CC2)nc2ccccc2c1-c1ccc(F)cc1		0.0104% [at 13.5 µM]
O=P(O)(O)OCC(O)CO (centres undefined)	inactive	
COC(=O)[C@H]1[C@H]2C[C@@H]3c4[nH]c5cc(OC)ccc5c4CCN3C[C@H]2C[C@@H](OC(=O)COc2ccc(OC)cc2)[C@@H]1OC	inactive	
Cc1ccc2c(Cl)cc(Cl)c(O)c2n1	inactive	
CCC(=O)OC(=O)CC	inactive	
O=C1c2ccccc2C(=O)N1CO	inactive	
Cc1cccc([N+](=O)[O-])c1C(=O)O	inactive	
Nc1nc2c(ncn2COCCO)c(=O)[nH]1	inactive	
C[N+]1(CC2COC(c3ccccc3)(c3ccccc3)O2)CCCCC1 (centres undefined)		-20.9% [at 13.5 µM]
Cc1ncc(CO)c(C=O)c1O	inactive	
CC(C)c1ccc(C#N)cc1	inactive	
CN(C)CCN1CCOCC1	inactive	
CCOC(=O)[C@H](C)O	inactive	
CO[C@@]1(NC(=O)CSCC#N)C(=O)N2C(C(=O)O)=C(CSc3nnnn3C)CS[C@@H]21	inactive	
O=C(Nc1ccccc1)Nc1ccccc1	inactive	
O=C(O)c1ccc[n+]([O-])c1	inactive	
NC(Cc1ccc(Cl)cc1)C(=O)O (centres undefined)		8.87% [at 0.249 µM]

SMILES	Potency	activity change, negative = cytotoxicity
CCCCCCCCCCc1ccccc1	inactive	
Cc1ccccc1N1C(=O)c2cc(S(N)(=O)=O)c(Cl)cc2NC1C (centres undefined)	inactive	
NC1CCN(c2nc3c(cc2F)c(=O)c(C(=O)O)cn3-c2ccc(F)cc2F)C1 (centres undefined)	inactive	
CCOc1cc([N+](=O)[O-])c(OCC)cc1N1CCOCC1	inactive	
CO[C@@H]1[C@H](OC(=O)/C=C/C=C/C=C/C=C/C(=O)O)CC[C@]2(CO2)[C@H]1[C@@]1(C)O[C@@H]1CC=C(C)C	inactive	
CN1C(=O)OC(C)(C)C1=O	inactive	
FC(F)(F)c1ccc(Cl)cc1Cl	inactive	
O=C(CCC1CCN(Cc2ccccc2)CC1)c1ccc2c(c1)NCCCC2	inactive	
Cn1c(=O)[nH]c2ncn(C)c2c1=O	inactive	
Nc1nc(Cl)nc2c1ncn2[C@@H]1O[C@H](CO)[C@@H](O)[C@@H]1F	inactive	
CC(C)(C)C1=CC(=O)C(C(C)(C)C)=CC1=O	inactive	
Cc1c(C(=O)NCCO)[n+](=O)c2ccccc2n1[O-]	inactive	
C=CC(C)(CCC=C(C)C)OC(=O)C(C)C (centres undefined)	inactive	
CN1Cc2cc(C(=O)N3CCC(C4CCNCC4)CC3)ccc2N[C@@H](CC(=O)O)C1=O	inactive	
[O-][n+]1cccc(CO)c1	inactive	
Cc1cc(C(=O)O)ccc1[N+](=O)[O-]	inactive	
CC(C)=CCC/C(C)=C/C=N/O	inactive	
CC(=O)c1c(C)cc(C(C)(C)C)cc1C	inactive	
O=S1(=O)c2cccc3cccc(c23)N1CCCN1CCN(c2ccc(F)cc2)CC1	inactive	

Assay: p53 small molecule agonists, cell-based qHTS assay (AID 1963582; active = well fitted activation curve with a large enough effect in the signal ratio in the repeat runs, not every such curve was filed as active; the % refers to the signal ratio)
Conditions: HCT-116 p53RE-bla reporter, beta-lactamase FRET ratio, 16 h; series mostly up to 66 µM
Outline: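 Compounds are pin-transferred in DMSO onto p53RE-bla cells and incubated 16 h at 37 C. The B/G FRET beta-lactamase substrate is then applied for 2 h at RT and fluorescence recorded.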

SMILES	Potency	activation
CC(C)NCCCC1(C(N)=O)c2ccccc2-c2ccccc21	inactive	
CC(C(=O)O)c1cccc(Oc2ccccc2)c1 (centres undefined)	inactive	
CC(C)=CCC[C@@](C)(O)[C@H]1CC=C(C)CC1	inactive	
O=P(O)(O)OCC(O)CO (centres undefined)	inactive	
COC(=O)[C@H]1[C@H]2C[C@@H]3c4[nH]c5cc(OC)ccc5c4CCN3C[C@H]2C[C@@H](OC(=O)COc2ccc(OC)cc2)[C@@H]1OC	inactive	
Cc1ccc2c(Cl)cc(Cl)c(O)c2n1	inactive	
CCC(=O)OC(=O)CC	inactive	
O=C1c2ccccc2C(=O)N1CO	inactive	
C[N+]12CCC(CC1)C(OC(=O)C(O)(c1ccccc1)c1ccccc1)C2 (centres undefined)	inactive	
Cc1cccc([N+](=O)[O-])c1C(=O)O	inactive	
Nc1nc2c(ncn2COCCO)c(=O)[nH]1	inactive	
C[N+]1(CC2COC(c3ccccc3)(c3ccccc3)O2)CCCCC1 (centres undefined)		0.97% [at 13.5 µM]
Cc1ncc(CO)c(C=O)c1O	inactive	
CC(C)c1ccc(C#N)cc1	inactive	
CN(C)CCN1CCOCC1	inactive	
CCOC(=O)[C@H](C)O	inactive	
O=C(Nc1ccccc1)Nc1ccccc1	inactive	
O=C(O)c1ccc[n+]([O-])c1	inactive	

SMILES	Potency	activation
NC(Cc1ccc(Cl)cc1)C(=O)O (centres undefined)		-0.216% [at 0.249 µM]
CCCCCCCCCCc1ccccc1	inactive	
Cc1ccccc1N1C(=O)c2cc(S(N)(=O)=O)c(Cl)cc2NC1C (centres undefined)	inactive	
NC1CCN(c2nc3c(cc2F)c(=O)c(C(=O)O)cn3-c2ccc(F)cc2F)C1 (centres undefined)	inactive	
CCOc1cc([N+](=O)[O-])c(OCC)cc1N1CCOCC1	inactive	
CN1C(=O)OC(C)(C)C1=O	inactive	
FC(F)(F)c1ccc(Cl)cc1Cl	inactive	
O=C(CCC1CCN(Cc2ccccc2)CC1)c1ccc2c(c1)NCCCC2	inactive	
Cn1c(=O)[nH]c2ncn(C)c2c1=O	inactive	
CC(C)(C)C1=CC(=O)C(C(C)(C)C)=CC1=O	inactive	
Cc1c(C(=O)NCCO)[n+](=O)c2ccccc2n1[O-]	inactive	
C=CC(C)(CCC=C(C)C)OC(=O)C(C)C (centres undefined)	inactive	
CN1Cc2cc(C(=O)N3CCC(C4CCNCC4)CC3)ccc2N[C@@H](CC(=O)O)C1=O	inactive	
[O-][n+]1cccc(CO)c1	inactive	
Cc1cc(C(=O)O)ccc1[N+](=O)[O-]	inactive	
CC(=O)c1c(C)cc(C(C)(C)C)cc1C	inactive	
O=S1(=O)c2cccc3cccc(c23)N1CCCN1CCN(c2ccc(F)cc2)CC1	inactive	
